Results as given in PubChem BioAssay AID1159580 (chemical genetic matrix, 2015).
The whole screen tested about 5,500 compounds, of which about 2,000 (36%) were called active. Inconclusive results (about 18%) are left out. Rule as the data show it: active = normalized growth mostly below about 0.91 (no sharp cut-off); inconclusive = no clear call, values can overlap the other calls; inactive = mostly above about 0.92. The list shows a part of the results.

Assay: chemical genetic growth profiling, strain panel (AID 1159580);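 also: tested at 20 µM; growth read once vehicle control cultures reached saturation at 30 °C; 1 = growth at the plate median or of vehicle wells; lower values mean less growth of the strain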
Settings: S. cerevisiae deletion strains, growth OD

Measured: normalized growth

O=S(=O)(c1cc(Cl)ccc1Cl)N1CCc2ccccc2C1
inactive: locus YAR019C, strain CDC15, stronger effect = lower value 0.98 | locus YBL105C, strain PKC1, stronger effect = lower value 0.977 | locus YBR135W, strain CKS1, stronger effect = lower value 0.971 | locus YBR136W, strain MEC1, stronger effect = lower value 0.983 | locus YBR160W, strain CDC28, stronger effect = lower value 0.982 | locus YDL017W, strain CDC7, stronger effect = lower value 0.982 | locus YDL028C, strain MPS1, stronger effect = lower value 0.976 | locus YDL101C, strain DUN1, stronger effect = lower value 0.981 | locus YDL108W, strain KIN28, stronger effect = lower value 0.98 | locus YDL132W, strain cdc53, stronger effect = lower value 0.973 | locus YDL214C, strain PRR2, stronger effect = lower value 1.02 | locus YDR052C, strain DBF4, stronger effect = lower value 0.983 | locus YDR054C, strain cdc34, stronger effect = lower value 0.977 | locus YDR226W, strain ADK1, stronger effect = lower value 0.978 | locus YDR477W, strain SNF1, stronger effect = lower value 1.02 | locus YER123W, strain YCK3, stronger effect = lower value 1 | locus YER133W, strain GLC7, stronger effect = lower value 1.02 | locus YFL009W, strain cdc4, stronger effect = lower value 0.967 | locus YFL029C, strain CAK1, stronger effect = lower value 0.978 | locus YFR003C, strain YPI1, stronger effect = lower value 0.981 | locus YFR019W, strain FAB1, stronger effect = lower value 0.99 | locus YFR028C, strain CDC14, stronger effect = lower value 0.981 | locus YGR040W, strain KSS1, stronger effect = lower value 1.03 | locus YGR052W, strain FMP48, stronger effect = lower value 1.06 | locus YGR092W, strain DBF2, stronger effect = lower value 0.994 | locus YHR030C, strain SLT2, stronger effect = lower value 0.951 | locus YHR079C, strain IRE1, stronger effect = lower value 0.987 | locus YHR082C, strain KSP1, stronger effect = lower value 1.15 | locus YHR205W, strain SCH9, stronger effect = lower value 0.912 | locus YIL147C, strain SLN1, stronger effect = lower value 0.975 | locus YJL095W, strain BCK1, stronger effect = lower value 0.96 | locus YJL128C, strain PBS2, stronger effect = lower value 0.925 | locus YJL157C, strain FAR1, stronger effect = lower value 1.01 | locus YJR016C, strain ILV3, stronger effect = lower value 0.985 | locus YJR066W, strain TOR1 (second series), stronger effect = lower value 1.02 | locus YJR066W, strain TOR1, stronger effect = lower value 1.11 | locus YKL048C, strain ELM1, stronger effect = lower value 1 | locus YKL067W, strain YNK1, stronger effect = lower value 1 | locus YKL101W, strain HSL1, stronger effect = lower value 0.994 | locus YKL193C, strain SDS22, stronger effect = lower value 0.971 | locus YKL203C, strain TOR2, stronger effect = lower value 1.08 | locus YLR113W, strain HOG1, stronger effect = lower value 0.953 | locus YLR133W, strain CKI1, stronger effect = lower value 1 | locus YLR403W, strain SFP1, stronger effect = lower value 0.964 | locus YML070W, strain DAK1, stronger effect = lower value 1.02 | locus YMR001C, strain CDC5, stronger effect = lower value 0.98 | locus YMR205C, strain PFK2 (second series), stronger effect = lower value 0.995 | locus YMR277W, strain FCP1, stronger effect = lower value 0.982 | locus YNL006W, strain LST8, stronger effect = lower value 0.984 | locus YNL020C, strain ARK1, stronger effect = lower value 1.01 | locus YNL161W, strain CBK1, stronger effect = lower value 0.981 | locus YNL183C, strain NPR1, stronger effect = lower value 1.14 | locus YNL207W, strain RIO2, stronger effect = lower value 0.98 | locus YNL222W, strain SSU72, stronger effect = lower value 0.983 | locus YNL307C, strain MCK1 (second series), stronger effect = lower value 0.999 | locus YOL078W, strain AVO1, stronger effect = lower value 0.975 | locus YOL136C, strain PFK27, stronger effect = lower value 1 | locus YOR061W, strain CKA2, stronger effect = lower value 0.99 | locus YOR119C, strain RIO1, stronger effect = lower value 1.08 | locus YOR231W, strain MKK1, stronger effect = lower value 1.06 | locus YOR329C, strain SCD5, stronger effect = lower value 0.985 | locus YPL031C, strain PHO85, stronger effect = lower value 1.01 | locus YPL153C, strain RAD53, stronger effect = lower value 1.01 | locus YPL204W, strain HRR25, stronger effect = lower value 1.02 | locus YPL209C, strain IPL1, stronger effect = lower value 0.979 | locus YPL256C, strain CLN2, stronger effect = lower value 0.987 | locus YPR025C, strain CCL1, stronger effect = lower value 0.977 | locus YPR106W, strain ISR1, stronger effect = lower value 0.986 | locus YPR111W, strain DBF20, stronger effect = lower value 0.978 | strain NNK1, stronger effect = lower value 0.983 | strain TSCII, stronger effect = lower value 0.985
